# Assay outcomes deposited in PubChem BioAssay by The Scripps Research Institute Molecular Screening Center.
# In the library only some 4.5% were active in any assay of this set; here they are far more common.
# DAX1 inh-1: inhibits human nuclear receptor DAX1; 340,000 tested, 0.99% active; HEK293 Gal4-DAX1 luciferase reporter, luminescence; P51843; inhibition, % at 6.75 µM;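 active = inhibition above the mean over all tested compounds plus 3 SD, cut at about 4.2% in these data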;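 also: 0% = DAX1-transfected cells with DMSO and 100% = empty-vector control cells with DMSO; inhibition shows as a rise in luminescence from relieved DAX1 repression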
# Target sequence (P51843 207-470 limits assumed): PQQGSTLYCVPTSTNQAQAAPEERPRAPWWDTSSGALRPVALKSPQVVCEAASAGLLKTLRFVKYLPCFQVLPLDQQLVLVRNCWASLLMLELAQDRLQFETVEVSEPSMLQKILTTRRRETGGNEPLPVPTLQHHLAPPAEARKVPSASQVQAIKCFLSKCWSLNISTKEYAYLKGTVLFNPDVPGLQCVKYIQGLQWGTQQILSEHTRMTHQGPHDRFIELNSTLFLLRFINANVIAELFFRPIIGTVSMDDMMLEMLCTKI
# hgDAF-12 ag: agonists of H. glycines DAF-12 nuclear receptor | AID 687014 | 370,000 tested, 1.8% active | HEK293 GAL4-hgDAF12 UAS-luciferase reporter, agonist luminescence; normalized to butyrate control | activation, % at 6.8 µM;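 active = activation above a cutoff set at the mean of all screened compounds plus 3 SD, cut at about 10% in these data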;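 also: 0% = DMSO wells and 100% = sodium butyrate wells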
# ssDAF12 agonist: activates DAF-12 receptor from parasite S. stercoralis. HEK293 ssDAF-12/GRIP1 lit1-tk-luc reporter, luminescence; % of 3 µM dafachronic acid response. activation, % at 6.8 µM. 370,000 tested, 1% active. AID 652126;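 active = activation above the mean over all tested compounds plus 3 SD, cut at about 0.9% in these data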;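 also: 0% = DMSO-only wells and 100% = 3 µM delta7-dafachronic acid wells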
# FXN GAA850 act: increases GAA850 frataxin promoter reporter activity; HEK293 lucGAA850 FXN promoter luciferase reporter, 24 h; percent of 10 µM SAHA response; activation, % at 6 µM; 360,000 tested, 0.56% active;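 active = activation above the average of all compounds screened plus 3 SD, cutoff fixed separately per campaign, cut at about 7.5% in these data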;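 also: 0% = DMSO wells and 100% = 10 µM SAHA wells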
# DAX1 inh-2: blocks DAX1 repression of SF-1 activated StAR promoter; HEK293T StAR-luciferase reporter, SF-1/DAX-1 repression relief; inhibition, % at 6.8 µM; 370,000 tested, 1.1% active; AID 652010;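 active = inhibition above the mean over all tested compounds plus 3 SD, cut at about 3.6% in these data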;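 also: 0% = DAX-1 cells with DMSO and 100% = cells lacking DAX-1 with DMSO; higher inhibition means more luminescence from relief of DAX-1 repression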
# hcDAF-12 act: H. contortus DAF-12 activation, primary screen. HEK293 hcDAF-12 lit1-tk-luc reporter, luminescence; 0% DMSO, 100% Δ7-dafachronic acid. activation, % at 6.8 µM. 370,000 tested, 1.4% active. AID 652067;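 active = activation above the mean of all tested compounds plus 3 SD, cut at about 5.5% in these data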;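 also: 100% = response to 3 µM Δ7-dafachronic acid high control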
# LXR ag: LXR-beta agonism as hcDAF-12 counter-screen | shares compounds with hcDAF-12 act | AID 743027 | 3,400 tested, under 10 active | HEK293 Gal4-LXR tk-luc reporter, luminescence, 24 h; normalized: DMSO 0%, positive control 100% | activation, % at 6.8 µM;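 active = mean percent activation of the reporter above a cutoff set as the average over tested compounds plus their standard deviation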
# Target sequence (P55055 whole entry, looked up, the tested form may be a part): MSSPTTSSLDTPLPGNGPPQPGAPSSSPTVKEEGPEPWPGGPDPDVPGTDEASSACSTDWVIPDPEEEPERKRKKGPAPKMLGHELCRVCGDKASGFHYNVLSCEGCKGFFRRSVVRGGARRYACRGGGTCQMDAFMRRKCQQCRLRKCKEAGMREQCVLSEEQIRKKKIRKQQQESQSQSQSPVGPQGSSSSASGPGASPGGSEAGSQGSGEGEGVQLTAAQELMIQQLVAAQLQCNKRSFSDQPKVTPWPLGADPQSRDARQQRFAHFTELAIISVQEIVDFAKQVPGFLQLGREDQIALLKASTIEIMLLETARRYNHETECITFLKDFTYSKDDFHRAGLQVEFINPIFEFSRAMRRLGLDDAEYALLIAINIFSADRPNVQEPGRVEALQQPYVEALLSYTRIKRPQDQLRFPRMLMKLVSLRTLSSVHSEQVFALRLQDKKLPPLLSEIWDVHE
# hcDAF12 conf: hcDAF-12 agonism, confirmation assay | shares compounds with hcDAF-12 act | HEK293 hcDAF-12 lit1-tk-luc reporter, luminescence; % of Δ7-dafachronic acid response | activation, % at 6.8 µM | 3,400 tested, 61% active;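 active = mean activation across triplicate tests above the threshold derived from the earlier primary screen, cut at about 5.5% in these data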;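 also: 0% = DMSO only wells and 100% = 3 µM Δ7-dafachronic acid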
# Active calls of the source: *; x = not tested or not shown.
SMILES,DAX1 inh-1,hgDAF-12 ag,ssDAF12 agonist,FXN GAA850 act,DAX1 inh-2,hcDAF-12 act,LXR ag,hcDAF12 conf
Cc1ccc(NC2=C(Cl)C(=O)c3ccccc3C2=O)cc1,0.1,9.3,1.3*,3.8,1.6,7.4*,0.2,5.9*
Cc1sc2nc(COC(=O)CNC(=O)c3ccccc3Cl)[nH]c(=O)c2c1C,x,0.0,-0.8,x,1.0,-0.6,x,x
c1ccc(-c2c[nH]c3ccc(OCc4ccc5ccccc5n4)c(-c4ccccc4)c23)cc1,x,5.7,-0.2,x,0.1,7.4*,-0.2,3.0
COc1ccc(CCN2CC(=O)N3CCc4ccc(N5CCOCC5)cc4C3CC2=O)cc1OC (stereo not given),x,-1.4,-0.8,x,0.6,-1.4,x,x
CCCN(CCC)CCNC(=O)c1cc2c(-c3ccc(Cl)cc3)nn(C)c2s1,0.9,6.0,0.4,3.6,1.4,10.6*,-0.1,12.7*
COc1ccc(C(=O)NCC2CCN(C(=O)C(=O)c3cccs3)CC2)c(OC)c1,x,-0.4,-0.6,x,-0.5,-1.8,x,x
COc1ccc(Cl)cc1C(=O)Nc1ccc2c(c1)OCO2,1.1,8.2,1.5*,3.0,2.9,7.3*,0.5,10.2*
COC(=O)[C@]12C[C@H](CC(=O)N3CCCCC3)C(=O)N(Cc3ccc(Cl)cc3Cl)C1=C[C@H](COCc1ccccc1)O[C@@H]2C,x,-3.7,-1.1,x,-1.6,-3.3,x,x
Cc1cc(N(C)C)ccc1N=Nc1ccc(N)cc1,2.7,3.9,-0.7,-2.8,-0.1,1.1,x,x
Cc1ccc(-c2ccc(/C=N/NC(N)=S)o2)cc1,3.4,7.4,1.7*,2.6,0.2,10.3*,0.4,7.5*
COc1ccc(-n2cc(CNC3CCC(O)CC3)c(-c3cccc(F)c3)n2)cc1 (stereo not given),-0.5,0.1,-1.5,1.6,0.6,-0.6,x,x
CCOC(=O)C(NC(=O)NCc1ccc(F)cc1)(OCC)C(F)(F)F (stereo not given),0.2,-2.8,-1.5,3.1,-0.2,0.9,x,x
CCCc1cc(=O)n2[nH]c(-c3cccc(Br)c3)cc2n1,5.6*,8.2,-0.6,3.8,1.5,7.7*,0.8,7.3*
COC(=O)C1CCN(C(=O)c2ccc3nccnc3c2)CC1,0.6,-1.5,-1.3,-1.0,0.0,1.7,x,x
Cc1ccc(-c2cc(=O)c3cc(C)ccc3[nH]2)cc1,-1.7,8.0,0.6,-4.4,1.3,7.0*,1.4,7.0*
COc1ccc(-n2c(Cc3cccs3)nnc2SCC(=O)Nc2ccc(OCc3ccccc3)cc2)cc1,x,1.5,-1.9,x,-2.8,0.7,x,x
Clc1cccc(-c2nc3ccc(Br)cn3c2Cc2ccsc2)c1,x,8.2,-1.3,x,3.3,3.9,x,x
COc1ccc(N2C(=O)[C@@H]3[C@H](C2=O)[C@H]2C=CC=NN2[C@@H]3C(=O)Nc2ccc(Cl)cc2)cc1,x,-1.0,0.2,-1.1,-0.3,6.5*,-0.3,1.3
CCCc1cc2c(O)ccc(O)c2c(=O)o1,x,-1.6,-1.1,x,-1.8,-0.6,x,x
Nc1cc2c(cc1Cl)-c1ccccc1C2,3.7,11.9*,0.1,5.5,0.0,7.5*,0.2,4.3
NC(=O)c1ccccc1NC(=S)NC(=O)c1ccc(Br)o1,2.6,6.7,-0.1,4.1,1.1,9.2*,0.1,4.7
CN1/C(=C\C(=O)c2cccc([N+](=O)[O-])c2)Sc2ccccc21,0.5,13.1*,-0.1,3.0,1.0,7.7*,1.1,5.9*
Clc1ccc(Nc2nc(-c3cccnc3)cs2)cc1,1.3,11.8*,1.9*,5.7,2.1,9.3*,0.6,10.9*
CCc1nnc(NC(=O)CCC(=O)N2CCN(c3cc(Cl)ccc3C)CC2)s1,-0.4,-0.8,-1.5,1.8,-0.5,-1.4,x,x
Cc1cc(Br)cn2c(Cc3ccccc3)c(-c3cccc(Cl)c3)nc12,x,3.1,0.2,x,-0.8,7.0*,-0.1,1.5
SMILES,DAX1 inh-1,hgDAF-12 ag,ssDAF12 agonist,FXN GAA850 act,DAX1 inh-2,hcDAF-12 act,LXR ag,hcDAF12 conf
Cc1ccc(S(=O)(=O)N2CCN(C(=O)c3ccc4ccccc4n3)CC2)c(C)c1,1.4,11.5*,0.9,3.7,2.5,7.2*,0.4,8.4*
N#Cc1ccc(OC[C@@H](O)CN2CCC(C(O)(c3ccccc3)c3ccccc3)CC2)cc1,x,-4.2,-1.6,x,-0.5,-0.5,x,x
CN1/C(=C/C(=O)C2CCC2)Sc2ccccc21,0.5,12.3*,-0.1,2.8,2.7,8.1*,0.3,3.8
COc1ccc(-c2nc3ccccc3c(=O)[nH]2)cc1,2.0,12.8*,0.4,4.1,2.6,7.4*,1.1,8.4*
COc1cccc(NC(=O)CSCc2nc3sc(C)c(C)c3c(=O)[nH]2)c1,1.2,2.0,-0.5,-3.1,0.7,-1.8,x,x
CS(=O)(=O)Nc1ccc(-c2ccc3nccn3c2)cc1,x,4.2,-1.3,2.9,-1.1,-1.3,x,x
O=C(CN1CCc2ccccc2C1)c1cccs1,0.5,1.1,0.5,3.8,0.6,6.9*,0.0,3.6
CC1=C(C(=O)NC(C)c2ccccc2)C2(CCC(C)CC2)OC1=O (stereo not given),-0.1,-4.5,-1.4,-0.5,0.1,-1.7,x,x
O=S1(=O)c2ccc(Br)cc2OC[C@H](Cc2ccccc2)N1Cc1cn(CCC2OCCO2)nn1,x,2.3,-1.5,x,-1.4,-3.3,x,x
O=C(O)CCn1c(-c2ccccn2)nc2ccccc21,2.6,2.1,-0.9,0.4,-0.1,1.0,x,x
COc1ccc(/C(N)=N/OC(=O)c2ccc(Br)o2)cc1,1.7,5.3,-0.4,4.7,0.5,8.4*,0.1,4.2
O=C(Nc1ccc(Cl)cc1)[C@@H]1[C@@H]2C(=O)N(c3ccc4ccccc4c3)C(=O)[C@@H]2[C@H]2C=CC=NN21,-1.3,0.1,-0.3,1.6,-0.1,6.8*,-0.1,1.8
COC(=O)/C(C#N)=C/c1c[nH]c2ccccc12,2.7,10.2,0.2,4.6,-0.2,8.1*,0.5,9.9*
CC(C)OC(=O)c1cc2ccccc2[nH]1,-1.0,2.0,-1.9,2.5,-0.5,-0.2,x,x
O=C(O)c1ccccc1OCc1nc2ccccc2s1,3.4,9.9,1.2*,1.4,2.0,9.2*,0.7,7.2*
O=C(COC(=O)CC1CCCC1)Nc1cc2c(cc1Cl)C(=O)c1ccccc1C2=O,1.6,7.1,0.3,4.2,2.6,9.1*,0.7,6.1*
COc1ccc(S(=O)(=O)N2CCCCC2)cc1NC(=O)CCCOc1ccc(C)cc1,0.4,2.4,-0.5,-0.5,-1.3,1.2,x,x
Nc1[nH]c2cc(Cl)ccc2c1C(=O)NCCc1ccc(Cl)cc1,x,1.3,0.2,x,0.5,6.6*,0.1,7.2*
Cc1cc(O)ccc1N/C=C(\C#N)c1nc2ccccc2o1,-0.3,0.4,0.3,6.5,0.6,8.8*,-0.2,2.8
